The supplement of paper PMC10849652
Targets with a hit are over-represented here; the source holds about 7,900 in all. About 0.6% of all pairs of compound and target were hits.

Key:
Experiment in all cases: log2 fold change, soluble protein after heating vs DMSO (PISA); higher = thermal stabilisation; K562 cells, 10 uM, 30 min; active = over 0.2 and 3.5 SD of the protein, either way, in both replicates (recomputed)
[1] = compound: C1COCCN1CCN2C3=CC=CC=C3N=C2NC(=O)C4=CC(=CC=C4)[N+](=O)[O-] [IRAK-1-4 Inhibitor I]
How it was run: (§1)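 K562 cells at 2×10^6 cells/mL were given 10 μM compound for 30 min. Aliquots then went through 3 min of heating across 48°C-58°C, were pooled, and were extracted in PBS with 0.5% NP-40 at 4°C, and the supernatant after 21,000xg for 90 min was quantified by TMTpro 16plex LC-MS/MS with channel sums equalised. Thermal stability relative to control samples, from duplicates, is given as log2 fold change.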

[2] = compound: C=CC(=O)N1CCC[C@@H](n2nc(-c3ccc(Oc4ccccc4)cc3)c3c(N)ncnc32)C1 [ibrutinib]
How it was run: as §1

[3] = compound: CC(=O)c1cnc2ccc(-c3cc(Cl)c(O)c(Cl)c3)nc2c1N[C@H]1CC[C@H](CN(C)C)CC1
How it was run: as §1

[4] = compound: CC(C)(C)Cn1c(N)nc2ccc(-c3[nH]c(C(C)(C)C)nc3-c3ccc(F)cc3)nc21 [ralimetinib]
How it was run: as §1

[5] = compound: CC(C)(O)CC(=O)NCCn1ccc2ncnc(Nc3ccc(Oc4cccc(C(F)(F)F)c4)c(Cl)c3)c21
How it was run: as §1

[6] = compound: CC(C)C1=C2N=C(C=C(N2N=C1)NCC3=CC=CC=C3)NCCCCCCN
How it was run: as §1

[7] = compound: CC(C)C[C@@H](C=O)NC(=O)[C@H](CC(C)C)NC(=O)[C@H](CC(C)C)NC(=O)OCc1ccccc1
How it was run: as §1

[8] = compound: CC(C)N(C[C@H]1O[C@@H](n2cnc3c(N)ncnc32)[C@H](O)[C@@H]1O)[C@H]1C[C@@H](CCc2nc3cc(C(C)(C)C)ccc3[nH]2)C1 [pinometostat]
How it was run: as §1

[9] = compound: CC1=C(C(CC(=O)N1)C2=CC=C(C=C2)C(F)(F)F)C(=O)NC3=C(C=C4C(=C3)C=NN4)F
How it was run: as §1

[10] = compound: CC1=C(C2=C(C=C1)C(=O)C3=CC=CC=C3N2CCCN)C
How it was run: as §1

[11] = compound: CC1=C(C=C(C=C1)NC(=O)C2=CC(=CC=C2)C(C)(C)C#N)NC3=CC4=C(C=C3)N=CN(C4=O)C
How it was run: as §1

[12] = compound: CC1=C(C=C(C=C1)NC(=O)C2=CC(=CC=C2)N(C)C)NC(=O)C3=CC=C(C=C3)O
How it was run: as §1

[13] = compound: CC1=CC=C(C=C1)SC2=C3C=C(SC3=CN=C2)C(=O)N
How it was run: as §1

[14] = compound: CC1=NC(=CC=C1)C2=C(N=C(N2)C(C)(C)C)C3=CC4=NC=CN=C4C=C3
How it was run: as §1

[15] = compound: CCCCN(Cc1ccc(C(=O)NO)cc1)C(=O)Nc1ccccc1 [Nexturastat A]
How it was run: as §1

[16] = compound: CCCS(=O)(=O)Nc1ccc(F)c(C(=O)c2c[nH]c3ncc(-c4ccc(Cl)cc4)cc23)c1F [vemurafenib]
How it was run: as §1

[17] = compound: CCCS(=O)(=O)Nc1ccc(F)c(C(=O)c2c[nH]c3ncc(Cl)cc23)c1F
How it was run: as §1

[18] = compound: CCCc1cc(C)[nH]c(=O)c1CNC(=O)c1cc(-c2ccnc(N3CCN(C)CC3)c2)cc2c1cnn2C(C)C
How it was run: as §1

[19] = compound: CCN(CC)Cc1ccc2cc(COC(=O)Nc3ccc(C(=O)NO)cc3)ccc2c1 [givinostat]
How it was run: as §1

[20] = compound: CCN(CCCOc1ccc2c(Nc3cc(CC(=O)Nc4cccc(F)c4)[nH]n3)ncnc2c1)CCOP(=O)(O)O [barasertib]
How it was run: as §1

Measured: log2 fold change

USO1 isoform 2 (UniProt O60763)
inactive: [1] 0.05 | [2] -0.025 | [3] 0.066 | [4] 0.004 | [5] -0.061 | [6] -0.108 | [7] -0.01 | [8] 0.008 | [9] -0.011 | [10] -0.005 | [11] 0.009 | [12] -0.013 | [13] 0.02 | [14] 0.038 | [15] -0.029 | [16] 0.063 | [17] 0.062 | [18] -0.018 | [19] 0 | [20] 0.031

UGDH (UniProt O60701)
inactive: [1] -0.019 | [2] 0.03 | [4] -0.046 | [5] -0.038 | [6] 0.017 | [7] -0.043 | [8] -0.105 | [9] 0.004 | [10] 0.078 | [11] 0.039 | [12] -0.005 | [13] 0.028 | [14] 0.083 | [15] -0.064 | [16] 0.043 | [17] 0.102 | [18] -0.097 | [19] 0.031 | [20] 0.079
active: [3] -0.616

WBP4 (UniProt O75554)
Sequence of UniProt O75554 (O75554 whole entry, looked up): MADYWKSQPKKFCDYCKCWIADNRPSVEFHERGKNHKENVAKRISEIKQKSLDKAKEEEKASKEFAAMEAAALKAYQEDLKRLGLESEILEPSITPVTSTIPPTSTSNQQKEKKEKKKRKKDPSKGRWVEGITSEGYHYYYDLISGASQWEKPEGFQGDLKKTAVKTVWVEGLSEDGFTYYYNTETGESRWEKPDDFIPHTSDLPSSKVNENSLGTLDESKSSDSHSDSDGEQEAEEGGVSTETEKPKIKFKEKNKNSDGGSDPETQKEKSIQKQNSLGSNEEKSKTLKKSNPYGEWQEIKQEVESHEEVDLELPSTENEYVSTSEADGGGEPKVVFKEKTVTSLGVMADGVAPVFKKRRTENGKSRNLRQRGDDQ
inactive: [1] 0.082 | [2] -0.001 | [3] 0.033 | [4] -0.057 | [5] -0.001 | [6] 0.098 | [7] 0.041 | [8] -0.06 | [9] -0.003 | [10] 0.02 | [11] 0.105 | [12] 0.044 | [13] 0.057 | [14] -0.036 | [15] -0.047 | [16] 0.022 | [17] 0.011 | [18] 0 | [19] -0.043 | [20] -0.022

TMEM9B (UniProt Q9NQ34)
Sequence of UniProt Q9NQ34 (Q9NQ34 whole entry, looked up): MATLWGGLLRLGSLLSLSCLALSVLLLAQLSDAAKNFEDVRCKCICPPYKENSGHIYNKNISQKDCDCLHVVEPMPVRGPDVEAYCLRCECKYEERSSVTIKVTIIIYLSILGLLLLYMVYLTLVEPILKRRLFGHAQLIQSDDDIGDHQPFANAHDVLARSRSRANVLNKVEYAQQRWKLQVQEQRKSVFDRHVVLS
inactive: [1] -0.019 | [2] 0.038 | [3] -0.083 | [5] 0.014 | [6] -0.082 | [7] -0.006 | [8] 0.015 | [9] 0.027 | [10] 0.038 | [11] -0.068 | [12] 0.042 | [13] 0.105 | [14] 0.01 | [15] -0.055 | [16] 0.013 | [17] 0.064 | [18] 0.006 | [19] -0.023 | [20] -0.015
active: [4] 0.324

TTI2 (UniProt Q6NXR4)
inactive: [1] -0.032 | [2] -0.006 | [3] 0.005 | [4] 0.033 | [5] -0.196 | [6] -0.079 | [7] 0.032 | [8] 0.016 | [9] -0.044 | [10] 0.033 | [11] 0.021 | [12] -0.039 | [13] 0.024 | [14] 0.023 | [15] 0.113 | [16] 0.047 | [17] 0.06 | [18] -0.018 | [19] 0.135 | [20] -0.028

UBA6
inactive: [1] -0.038 | [2] -0.01 | [3] -0.009 | [4] -0.002 | [5] -0.012 | [6] -0.044 | [7] -0.025 | [8] 0.004 | [9] -0.044 | [10] 0.106 | [11] 0.086 | [12] -0.044 | [13] 0.032 | [14] 0.02 | [15] -0.027 | [16] 0.057 | [17] 0.086 | [18] 0.036 | [19] 0.015 | [20] 0.07

TXNL1 (UniProt O43396)
inactive: [1] -0.035 | [2] -0.014 | [3] -0.001 | [4] -0.003 | [5] -0.03 | [6] -0.052 | [8] -0.029 | [9] -0.027 | [10] 0.038 | [11] 0.02 | [12] -0.105 | [13] 0.007 | [14] 0.098 | [15] 0.117 | [16] 0.037 | [17] 0.079 | [18] 0.015 | [19] 0.114 | [20] 0.045
active: [7] 0.278

VPS50 (UniProt Q96JG6)
Sequence of UniProt Q96JG6 (Q96JG6 whole entry, looked up): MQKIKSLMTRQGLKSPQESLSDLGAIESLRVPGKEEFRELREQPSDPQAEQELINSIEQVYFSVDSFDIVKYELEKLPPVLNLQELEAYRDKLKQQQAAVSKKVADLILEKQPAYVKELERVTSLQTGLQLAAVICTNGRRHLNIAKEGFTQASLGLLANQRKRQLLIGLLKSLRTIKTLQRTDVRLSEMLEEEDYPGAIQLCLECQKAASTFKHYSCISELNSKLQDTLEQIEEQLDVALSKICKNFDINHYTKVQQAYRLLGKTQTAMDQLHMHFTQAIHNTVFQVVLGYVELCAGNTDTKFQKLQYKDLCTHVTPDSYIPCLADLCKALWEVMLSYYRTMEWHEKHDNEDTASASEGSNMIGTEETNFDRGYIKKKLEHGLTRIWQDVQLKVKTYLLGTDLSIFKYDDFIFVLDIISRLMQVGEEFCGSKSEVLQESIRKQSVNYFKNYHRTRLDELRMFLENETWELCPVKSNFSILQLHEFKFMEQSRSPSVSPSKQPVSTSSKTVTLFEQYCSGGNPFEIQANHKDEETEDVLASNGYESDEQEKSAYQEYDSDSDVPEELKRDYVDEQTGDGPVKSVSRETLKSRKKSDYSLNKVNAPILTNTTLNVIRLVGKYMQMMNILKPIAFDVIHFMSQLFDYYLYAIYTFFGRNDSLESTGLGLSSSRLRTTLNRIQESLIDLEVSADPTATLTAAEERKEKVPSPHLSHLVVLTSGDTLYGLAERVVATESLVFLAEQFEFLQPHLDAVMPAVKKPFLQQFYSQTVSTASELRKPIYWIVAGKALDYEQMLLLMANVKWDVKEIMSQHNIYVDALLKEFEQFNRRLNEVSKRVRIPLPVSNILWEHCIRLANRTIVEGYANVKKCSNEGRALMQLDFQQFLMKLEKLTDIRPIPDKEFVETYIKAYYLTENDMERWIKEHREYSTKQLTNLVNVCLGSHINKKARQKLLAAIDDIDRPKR
inactive: [1] -0.046 | [2] -0.009 | [3] -0.003 | [4] 0.12 | [5] -0.138 | [6] -0.099 | [7] 0.053 | [8] -0.014 | [9] 0.025 | [10] 0.023 | [11] -0.007 | [12] -0.076 | [13] 0.054 | [14] 0.054 | [15] -0.052 | [16] 0.077 | [17] 0.066 | [18] 0.09 | [19] 0.014 | [20] 0.059

TUBA4A (UniProt P68366)
Sequence of UniProt P68366 (P68366 whole entry, looked up): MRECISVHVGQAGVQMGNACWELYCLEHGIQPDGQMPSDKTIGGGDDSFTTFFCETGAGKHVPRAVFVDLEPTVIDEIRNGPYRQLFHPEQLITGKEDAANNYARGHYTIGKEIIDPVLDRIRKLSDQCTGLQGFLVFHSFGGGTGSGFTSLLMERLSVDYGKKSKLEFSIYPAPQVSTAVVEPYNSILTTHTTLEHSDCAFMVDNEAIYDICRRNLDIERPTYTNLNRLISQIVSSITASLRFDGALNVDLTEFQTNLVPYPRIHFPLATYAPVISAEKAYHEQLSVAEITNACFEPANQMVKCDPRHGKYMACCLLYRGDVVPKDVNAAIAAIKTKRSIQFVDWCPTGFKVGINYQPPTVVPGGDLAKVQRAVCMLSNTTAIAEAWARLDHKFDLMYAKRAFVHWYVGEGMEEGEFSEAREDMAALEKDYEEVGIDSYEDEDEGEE
inactive: [1] 0.039 | [2] 0.01 | [3] 0.001 | [4] -0.044 | [5] -0.032 | [6] 0 | [7] 0.016 | [8] -0.039 | [9] -0.014 | [10] 0.011 | [11] 0.005 | [12] 0.004 | [13] 0.061 | [14] 0.04 | [15] -0.03 | [16] 0.005 | [17] 0.068 | [18] -0.004 | [19] 0.014 | [20] -0.002

VPS53 isoform 4 (UniProt Q5VIR6)
Sequence of UniProt Q5VIR6 (Q5VIR6 whole entry, looked up): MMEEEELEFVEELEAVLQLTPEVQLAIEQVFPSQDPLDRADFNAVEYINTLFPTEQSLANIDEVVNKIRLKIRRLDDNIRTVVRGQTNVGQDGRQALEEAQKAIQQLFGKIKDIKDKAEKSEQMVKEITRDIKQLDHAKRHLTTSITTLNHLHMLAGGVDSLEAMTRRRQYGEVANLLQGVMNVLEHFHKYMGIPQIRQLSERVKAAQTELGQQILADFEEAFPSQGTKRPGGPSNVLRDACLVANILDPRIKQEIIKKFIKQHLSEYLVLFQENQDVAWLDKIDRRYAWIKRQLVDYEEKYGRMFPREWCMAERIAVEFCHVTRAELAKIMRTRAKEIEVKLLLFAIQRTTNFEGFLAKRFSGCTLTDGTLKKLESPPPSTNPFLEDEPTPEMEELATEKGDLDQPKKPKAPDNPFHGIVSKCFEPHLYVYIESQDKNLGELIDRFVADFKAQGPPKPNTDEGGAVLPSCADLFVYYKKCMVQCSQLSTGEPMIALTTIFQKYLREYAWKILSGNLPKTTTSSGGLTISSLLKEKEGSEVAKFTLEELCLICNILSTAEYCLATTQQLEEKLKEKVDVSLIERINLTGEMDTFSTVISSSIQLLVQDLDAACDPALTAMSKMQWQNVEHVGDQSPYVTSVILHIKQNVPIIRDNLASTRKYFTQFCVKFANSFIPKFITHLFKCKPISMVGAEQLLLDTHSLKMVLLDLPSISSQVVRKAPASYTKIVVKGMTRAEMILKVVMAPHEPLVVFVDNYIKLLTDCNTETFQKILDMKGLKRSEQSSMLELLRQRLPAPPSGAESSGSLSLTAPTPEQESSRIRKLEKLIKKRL
inactive: [1] -0.035 | [2] 0.011 | [3] -0.046 | [4] -0.022 | [5] -0.101 | [6] -0.142 | [7] 0.095 | [8] 0.076 | [9] -0.032 | [10] 0.036 | [11] -0.037 | [12] -0.053 | [13] 0.01 | [14] -0.031 | [15] 0.022 | [16] 0.046 | [17] 0.003 | [18] 0.03 | [19] 0.045 | [20] 0.045

TNNC2 (UniProt P02585)
inactive: [1] 0.042 | [2] 0.012 | [3] 0.004 | [4] -0.068 | [5] 0 | [6] 0.116 | [7] 0.025 | [8] -0.067 | [9] -0.005 | [10] 0.114 | [11] -0.064 | [12] 0.037 | [13] 0.002 | [14] -0.024 | [15] -0.011 | [16] 0 | [17] -0.016 | [18] -0.045 | [19] -0.037 | [20] -0.004

TRIP10 isoform 2 (UniProt Q15642)
Sequence of UniProt Q15642 (Q15642 whole entry, looked up): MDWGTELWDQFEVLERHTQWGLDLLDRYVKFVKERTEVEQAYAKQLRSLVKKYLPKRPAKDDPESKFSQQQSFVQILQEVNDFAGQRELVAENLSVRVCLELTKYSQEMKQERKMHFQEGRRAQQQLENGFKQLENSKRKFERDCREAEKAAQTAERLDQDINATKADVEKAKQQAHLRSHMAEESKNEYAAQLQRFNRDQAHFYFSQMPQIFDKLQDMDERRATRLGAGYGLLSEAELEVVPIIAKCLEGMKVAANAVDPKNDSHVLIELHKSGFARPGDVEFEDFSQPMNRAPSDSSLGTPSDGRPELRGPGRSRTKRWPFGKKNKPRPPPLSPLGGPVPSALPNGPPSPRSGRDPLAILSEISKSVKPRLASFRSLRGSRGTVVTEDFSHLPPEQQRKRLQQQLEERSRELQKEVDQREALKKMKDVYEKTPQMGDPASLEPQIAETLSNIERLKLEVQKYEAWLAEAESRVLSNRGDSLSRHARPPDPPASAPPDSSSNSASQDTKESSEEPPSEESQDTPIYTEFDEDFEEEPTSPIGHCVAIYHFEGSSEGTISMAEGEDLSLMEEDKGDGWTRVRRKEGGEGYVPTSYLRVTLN
inactive: [1] 0.09 | [2] -0.032 | [3] -0.078 | [4] 0.143 | [5] 0.004 | [6] 0.204 | [7] -0.118 | [8] -0.027 | [9] 0.118 | [10] -0.01 | [11] -0.068 | [12] -0.04 | [13] 0.019 | [14] 0.046 | [15] 0.12 | [16] 0.026 | [17] 0.177 | [18] 0.004 | [19] 0.01 | [20] 0.011

TRMT10C (UniProt Q7L0Y3)
inactive: [1] 0.029 | [2] 0.011 | [3] -0.07 | [4] -0.06 | [5] -0.055 | [6] 0.012 | [7] 0.005 | [8] -0.021 | [9] 0.016 | [10] 0.014 | [11] 0.013 | [12] -0.051 | [13] 0.017 | [14] 0.007 | [15] -0.095 | [16] 0.015 | [17] 0.042 | [18] -0.013 | [19] -0.022 | [20] 0.041

USP14 (UniProt P54578)
Sequence of UniProt P54578 (P54578 whole entry, looked up): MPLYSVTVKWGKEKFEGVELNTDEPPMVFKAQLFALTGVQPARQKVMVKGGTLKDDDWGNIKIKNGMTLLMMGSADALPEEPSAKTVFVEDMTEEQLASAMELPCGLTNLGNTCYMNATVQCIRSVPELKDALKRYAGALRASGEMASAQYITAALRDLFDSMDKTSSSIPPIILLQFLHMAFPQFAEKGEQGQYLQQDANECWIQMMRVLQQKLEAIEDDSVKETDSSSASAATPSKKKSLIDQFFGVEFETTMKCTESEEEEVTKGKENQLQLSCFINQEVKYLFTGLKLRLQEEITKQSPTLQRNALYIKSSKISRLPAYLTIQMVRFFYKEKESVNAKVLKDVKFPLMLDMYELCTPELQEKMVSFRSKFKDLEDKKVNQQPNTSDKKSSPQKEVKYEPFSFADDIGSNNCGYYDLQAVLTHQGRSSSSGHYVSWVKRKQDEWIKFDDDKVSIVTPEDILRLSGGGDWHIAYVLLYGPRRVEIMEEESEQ
inactive: [1] -0.013 | [2] -0.045 | [3] -0.004 | [4] 0.021 | [5] -0.028 | [6] -0.068 | [7] 0.044 | [8] -0.031 | [9] 0 | [10] 0.014 | [11] 0.023 | [12] -0.018 | [13] 0.01 | [14] 0.034 | [15] -0.069 | [16] 0.021 | [17] 0.093 | [18] 0.012 | [19] -0.006 | [20] 0.032

TRAPPC11 (UniProt Q7Z392)
Sequence of UniProt Q7Z392 (Q7Z392 whole entry, looked up): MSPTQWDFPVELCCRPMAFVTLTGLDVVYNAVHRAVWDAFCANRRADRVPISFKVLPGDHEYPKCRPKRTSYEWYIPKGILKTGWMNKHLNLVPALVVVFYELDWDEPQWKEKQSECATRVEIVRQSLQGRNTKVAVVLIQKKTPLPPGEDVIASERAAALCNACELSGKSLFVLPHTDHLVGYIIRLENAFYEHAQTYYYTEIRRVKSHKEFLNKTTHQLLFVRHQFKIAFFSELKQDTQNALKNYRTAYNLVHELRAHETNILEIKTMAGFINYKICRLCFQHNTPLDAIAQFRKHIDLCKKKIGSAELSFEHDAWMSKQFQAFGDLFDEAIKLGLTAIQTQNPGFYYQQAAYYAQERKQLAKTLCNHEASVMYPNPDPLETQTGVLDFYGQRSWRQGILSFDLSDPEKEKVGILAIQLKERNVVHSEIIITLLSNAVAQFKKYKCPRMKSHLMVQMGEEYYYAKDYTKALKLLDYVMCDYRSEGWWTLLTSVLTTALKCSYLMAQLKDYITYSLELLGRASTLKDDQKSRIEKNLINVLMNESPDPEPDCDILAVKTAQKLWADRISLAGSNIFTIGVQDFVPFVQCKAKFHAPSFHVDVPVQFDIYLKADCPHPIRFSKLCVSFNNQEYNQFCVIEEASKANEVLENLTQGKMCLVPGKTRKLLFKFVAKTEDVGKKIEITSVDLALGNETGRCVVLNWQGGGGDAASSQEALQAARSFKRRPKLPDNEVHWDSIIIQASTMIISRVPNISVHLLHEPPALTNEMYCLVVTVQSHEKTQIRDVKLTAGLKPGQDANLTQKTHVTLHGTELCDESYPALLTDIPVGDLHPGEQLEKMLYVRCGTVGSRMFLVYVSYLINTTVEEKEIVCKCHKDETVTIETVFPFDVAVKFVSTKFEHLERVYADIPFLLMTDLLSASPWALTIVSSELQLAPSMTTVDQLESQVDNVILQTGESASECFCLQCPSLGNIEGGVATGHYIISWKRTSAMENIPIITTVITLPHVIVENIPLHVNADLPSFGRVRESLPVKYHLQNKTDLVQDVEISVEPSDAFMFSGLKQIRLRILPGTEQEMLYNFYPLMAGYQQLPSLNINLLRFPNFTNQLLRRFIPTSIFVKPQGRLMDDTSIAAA
inactive: [1] -0.007 | [2] 0.001 | [3] -0.048 | [4] 0.034 | [5] -0.063 | [6] -0.064 | [7] 0.012 | [8] 0.032 | [9] -0.048 | [10] 0.028 | [11] 0.098 | [12] 0.01 | [13] -0.014 | [14] -0.053 | [15] 0.046 | [16] 0.033 | [17] 0.025 | [18] -0.012 | [19] 0.037 | [20] 0.025
